# Assay outcomes (PubChem BioAssay)
# GLA spleen mod: qHTS Assay for Inhibitors and Activators of Human alpha-Galactosidase From Spleen Homogenate; Alpha-galactosidase A (Homo sapiens), P06280; human spleen homogenate, 4MU-alpha-Gal fluorescence, 40 min; Potency, µM (top dose mostly 80 µM), usual class: inhibitors; actives 0.008% (n = 240,000); AID 2107, 2009
#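 Spleen homogenate 1 ug + cpd (titration) + 4-MU-alpha-D-galactopyranoside 1 mM; 37C 40 min; 50 mM citrate/phosphate pH 5.0, 0.01% Tween-20; stop pH 10; fluorescence 365/440; AC50 via Hill.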
# N370S GC: qHTS Assay for Inhibitors and Activators of N370S glucocerebrosidase as a Potential Chaperone Treatment of Gaucher Disease; N370S GC spleen homogenate, 4MU-glucoside fluorescence; Potency, µM (titrated, usually from 59.4 µM), most hits filed as inhibitors; actives 0.092% (n = 330,000); AID 2101, 2009
# GAA inh: qHTS Assay for Inhibitors of Human alpha-Glucosidase as a Potential Chaperone Treatment of Pompe Disease. Lysosomal alpha-glucosidase (Homo sapiens), P10253. actives 0.005% (n = 200,000). Potency, µM (highest dose often 76.9 µM), hits mostly inhibitors. AID 1466, 2008. purified human GAA, 4-MU-alpha-glucoside fluorescence
#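 Fluorogenic assay: 4 nM human alpha-glucosidase with 400 uM 4-methylumbelliferyl-alpha-D-pyranoside in 50 mM citrate/phosphate, 0.005% Tween-20, pH 5.0, 20 min at room temperature. Compounds tested up to 77 uM; AC50 from Hill fits.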
# GAA glycogen mod: qHTS Assay for Inhibitors and Activators of Human alpha-Glucosidase Cleavage of Glycogen; Potency, µM (series often up to 76.4 µM), usual class: inhibitors; actives 0.38% (n = 300,000); Lysosomal alpha-glucosidase (Homo sapiens), P10253; recombinant GAA, glycogen substrate, Amplex Red glucose oxidase fluorescence;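 also: the screen sought inhibitors and activators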
#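 Recombinant enzyme (4 nM final) with compounds titrated up to 77 uM and bovine liver glycogen (30 ug) in citrate pH 5.0, 0.01% Tween-20, 37 C 40 min. Released glucose detected by Amplex Red/glucose oxidase (Ex 573/Em 610); AC50 from Hill fits.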
# GLA inh pH 4.5: qHTS Assay for Inhibitors of Human alpha-Galactosidase at pH 4.5 | Alpha-galactosidase A (Homo sapiens), P06280 | 230,000 tested, under 10 active | activity change, negative = inhibition, % at 105 µM | purified enzyme, 4-MU-alpha-Gal fluorescence, pH 4.5
# Target sequence (P06280 whole entry, looked up): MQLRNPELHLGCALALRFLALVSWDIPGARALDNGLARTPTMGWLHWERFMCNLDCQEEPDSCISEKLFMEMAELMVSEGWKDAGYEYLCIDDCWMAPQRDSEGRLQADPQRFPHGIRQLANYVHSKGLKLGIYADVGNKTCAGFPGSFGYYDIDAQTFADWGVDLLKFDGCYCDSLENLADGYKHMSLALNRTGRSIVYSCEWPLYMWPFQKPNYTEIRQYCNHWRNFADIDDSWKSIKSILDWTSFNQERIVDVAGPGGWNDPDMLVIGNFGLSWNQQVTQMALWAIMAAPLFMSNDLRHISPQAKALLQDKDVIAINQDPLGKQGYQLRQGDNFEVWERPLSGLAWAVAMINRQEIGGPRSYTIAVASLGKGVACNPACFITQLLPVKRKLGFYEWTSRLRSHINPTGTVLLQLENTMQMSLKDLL
# aGlu spleen mod: qHTS Assay for Inhibitors and Activators of Human alpha-Glucosidase From Spleen Homogenate. Lysosomal alpha-glucosidase (Homo sapiens), P10253. actives 0.006% (n = 240,000). human spleen homogenate, 4-MU-alpha-glucoside fluorescence. Potency, µM (highest dose often 79.9 µM), usual class: inhibitors
#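 Compounds were titrated against alpha-glucosidase in spleen homogenate at pH 5.0, with 1 mM 4-methylumbelliferyl substrate for 40 min at 37 C. Reactions were quenched with pH 10 NaOH/glycine and fluorescence measured.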
# Numbers stand for hits; i = inactive; ? = inconclusive; nt = no result shown; ! = not active in a repeat; [ ] = dose if it differs, or a comment. In the library only some 0.43% were active in any assay of this set; here they are far more common. Calls follow the shape of the dose curve; as a rule, active = well fitted curve in the direction sought with a large enough effect; inconclusive = small, poorly fitted or top-dose-only effect, or another doubt; inactive = no such curve, though single readings can be large; an effect the other way counts as inactive or inconclusive.
SMILES,GLA spleen mod,N370S GC,GAA inh,GAA glycogen mod,GLA inh pH 4.5,aGlu spleen mod
O=c1c(-c2ccc(F)cc2)nc2cnc(N3CCOCC3)nc2n1C1CC1,i,i,nt,nt,nt,i
O=C(NCc1ccccn1)C(=O)NN=C1CCCCCCC1,i,i,i,32µM,i[21.1 µM],i
CCN1CCN(CC(=O)N2CCCC(C(=O)c3ccc(Oc4ccccc4)cc3)C2)CC1 (configuration not stated),i,?,i,7.9µM,i,i
COc1ccccc1Nc1nc(N)nc(CN2CCCCC2)n1,i,i,i,i,i,i
Cc1ccc(CNc2ccc(N3CCOCC3)cc2)cc1,nt,i,nt,6.3µM,nt,nt
O=C1CCCC/C1=C\Nc1ccc(O)cc1,i,?,i,8.84µM,i,i
CCOc1ccccc1/C=C/c1onc(C)c1S(=O)(=O)N1CCC(C(=O)N(CC)CC)CC1,nt,i,nt,nt,nt,nt
Cc1ccc(Nc2c(N)c(=O)oc3ccccc23)cc1,i,i,i,20µM,i,i
CCCOc1cccc(-c2nn(-c3ccccc3)cc2/C=C(\C#N)C(=O)NCCCn2ccnc2)c1,i,i,i,i,i,i
CC(=O)NCCc1ccc(O)c(O)c1,i,i,nt,nt,i,i
c1cc(CNc2ccc(N3CCOCC3)cc2)ccn1,i,i,i,i,i,i
Cc1c(N=Cc2nc3ccccc3[nH]2)c(=O)n(-c2ccccc2)n1C,i,i,i,8.91µM,i,i
O=C(c1ccc(F)cc1)C1CCN(Cc2ccc(F)cc2)CC1,nt,i,nt,i,nt,nt
CNc1ncnc2ccc(-c3cccc(OC)c3)cc12,i,8.9µM,nt,nt,nt,i
COc1cc(/C=N/Nc2ccccc2)ccc1O,nt,i,nt,?,nt,nt
CCCCn1c(SCC(=O)c2ccc(O)c(O)c2)nc2ccsc2c1=O,i,i,i,28µM,i,i
CCOc1ccccc1NC(=O)CC1SC(=N)N(c2ccccc2)C1=O (configuration not stated),i,i,i,i,i,i
c1ccc(-c2nc3ccccn3c2NC2CCCC2)nc1,i,i,i,11.1µM,i,i
Cc1ccccc1-c1nccc(Nc2ccc(F)cc2)n1,i,20µM,nt,nt,nt,i
CCOc1ccc(N(CC(=O)Nc2ccc(F)cc2F)S(=O)(=O)c2c(C)[nH]c(=O)[nH]c2=O)cc1,nt,nt,nt,i,nt,nt
Cc1nc(NS(=O)(=O)c2ccccc2)sc1NC(=O)OC(C)C,i,i,i,28µM,i,i
O=C(Nc1ccc(N2CCCC2)cc1)C(c1ccccc1)c1ccccc1,i,i,i,i,i,i
CNc1nc(NCc2ccccc2)c2ccccc2n1,nt,i,nt,i,nt,nt
C=CCn1c(SCC(=O)c2ccc(O)c(O)c2)nnc1-c1cccnc1,i,i,nt,?,i,i
CC(/C=C/C(=O)NO)=C\[C@@H](C)C(=O)c1ccc(N(C)C)cc1,i,18µM!,nt,nt,i,i
SMILES,GLA spleen mod,N370S GC,GAA inh,GAA glycogen mod,GLA inh pH 4.5,aGlu spleen mod
O=C(/C=C/c1ccc(O)c(O)c1)c1ccccc1O,i,i,nt,7.88µM,i,i
CC1CCCCN1C(=O)CSc1c2c(nc3cc(Cl)ccc13)CCCC2 (configuration not stated),nt,nt,nt,i,nt,nt
CCOc1cc(/C=N/Nc2nnc(C)n2N)ccc1O,nt,i,nt,11µM,nt,nt
CC1CCCC(NC(=O)Nc2cccs2)C1C (configuration not stated),i,i,i,14µM,i,i
C#CCOCCOCCOCCNc1nc(N2CCN(C(=O)CCCCCCCCCCNC(=O)Cn3cc(CCCCCN)nn3)CC2)nc(N2CCN(C(=O)CCCCCCCCCCNC(=O)[C@H]([C@@H](C)CC)n3cc(CCCCN=C(N)N)nn3)CC2)n1,nt,17.8µM,nt,nt,nt,nt
Cc1ccccc1NC(=O)CC1SC(=O)N(c2ccccc2)C1=O (configuration not stated),i,i,i,25µM,i,i
COc1ccc2c(c1)-c1nc(NC(=O)c3cc(OC)c(OC)c(OC)c3)sc1CC2,nt,nt,nt,i,nt,nt
COc1ccccc1N1C(=O)N(C(C)=O)C2C1Nc1ccccc1N2C (configuration not stated),i,i,i,35.5µM,i,i
CC(=O)c1ccc(N2CCN(S(=O)(=O)c3ccc4c(c3)CC(=O)N4)CC2)cc1,nt,i,nt,0.519µM,nt,nt
Cc1ccc2occ(/C=N/NC(=O)c3ccc(O)cc3)c(=O)c2c1,nt,i,nt,i,nt,nt
COC(=O)C1=C(C(=O)OC)[C@@H]2N(C)c3ccc(OC)cc3[C@@]23C[C@@H](C(=O)OC)N(S(=O)(=O)c2ccc(C)cc2)C3=N1,i[17.5 µM],i[12.8 µM],nt,nt,i,i[17.4 µM]
Cc1ccc(NNC(=O)c2cc(C(C)(C)C)nn2Cc2ccccc2)cc1,i,i,i[15.4 µM],11.2µM,i,i
CC1(C)Cc2c(sc3ncn4c(=S)[nH]nc4c23)CO1,i,i,i,28µM,i,i
COc1cccc(-c2ncnn2-c2sc3c(c2C#N)CCCCC3)c1OC,nt,nt,nt,i,nt,nt
O=C(NNC(=O)c1cccnc1)NC1CCCCC1,i,i,i,i,i,i
O=C1CCCC2=C1C(c1ccc(O)c(O)c1)Nc1ccc3ncccc3c12 (configuration not stated),i,i,i,2.8µM,i,i
O=C(CCCn1c(SCC(=O)c2ccc(O)c(O)c2)nc2ccccc2c1=O)NCC1CCCO1 (configuration not stated),i,i,i,5.6µM,i,i
CCOc1ccccc1NC(=O)C(Cc1ccccc1)NS(=O)(=O)c1ccc2c(c1)oc(=O)n2C (configuration not stated),nt,nt,nt,i,nt,nt
Cc1cccc(C)c1Nc1c(-c2ccsc2)nc2cccc(C)n12,nt,nt,nt,i,nt,nt
CC(C)c1cc(NC(=O)C(C)(C)C)cc(C(C)C)c1O,i,i,i,32µM,i,i
CCOc1ccc(NC(=O)CC2SC(=O)N(c3ccccc3)C2=O)cc1 (configuration not stated),i,i,i,20µM,i,i
Cc1ccc([N+](=O)[O-])cc1-c1[nH]c(-c2ccc(O)c(O)c2)nc1-c1ccccc1,i,?,i,14.1µM,i,i
O=C(NNc1cccc(Cl)n1)c1c(F)cccc1F,i,i,i,?,i,nt
Cc1cc(C)c(S(=O)(=O)Nc2ccc(O)cc2)cc1C,i,i,i,14µM,i,i
CCN(CC)c1ccc(NC(=S)NC(=O)c2ccco2)cc1,i,i,i,11µM,i,i
